Structures can show the parent of a compound that is named as a salt. A number with no mark means an inactive call.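 How the source made its calls: active = AUC significantly below DMSO controls by Student t-fit with adjusted P under 0.01; inactive = not significantly reduced.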
system: Haemophilus parainfluenzae; experiment: growth AUC normalised to DMSO control (fraction of control); higher = less growth inhibition, active = hit call of the paper; conditions: 20 µM
How it was run: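 After two anaerobic passages, pathogens were added at a starting OD578 of 0.01 to pre-reduced mGAM plates holding compound at 20 μM with 1% DMSO; hemin and NAD were supplemented for Haemophilus parainfluenzae. Sealed with breathable membranes, plates were read at OD578 hourly for 24 h, in three biological replicates. The trapezoidal rule, applied up to the exponential-to-stationary transition, gave the growth-curve AUC, which was normalised to DMSO controls on the same plate.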

| SMILES | growth AUC normalised to DMSO control |
| --- | --- |
| Nc1ccc(/N=N/c2ccccc2)c(N)n1 [Phenazopyridine hydrochloride] | 0.922 |
| CCN(CC)CC#CCOC(=O)C(O)(c1ccccc1)C1CCCCC1 (stereo not given) [Oxybutynin chloride] | 0.952 |
| Cn1c(=O)c2nc[nH]c2n(C)c1=O [Theophylline monohydrate] | 0.98 |
| CC=C(C)C(=O)OC1C(OC(C)=O)C2(CO)C(O)CC3(C)C(=CCC4C5(C)CCC(OC6OC(C(=O)O)C(OC7OC(CO)C(O)C(O)C7O)C(O)C6OC6OC(CO)C(O)C(O)C6O)C(C)(CO)C5CCC43C)C2CC1(C)C (stereo not drawn) [Beta-Escin] | 1.01 |
| CCN(CC)CCOC(=O)C(c1ccccc1)c1ccccc1 [Adiphenine hydrochloride] | 1.02 |
| C[N+](C)(C)CCCCCC[N+](C)(C)C [Hexamethonium dibromide dihydrate] | 0.852 |
| CN1CCN(C(c2ccccc2)c2ccc(Cl)cc2)CC1 (stereo not given) [Chlorcyclizine hydrochloride] | 0.982 |
| CC(=O)OCC(=O)[C@@]12OC3(CCCC3)O[C@@H]1C[C@H]1[C@@H]3CCC4=CC(=O)C=C[C@]4(C)[C@@]3(F)[C@@H](O)C[C@@]12C [Amcinonide] | 1.03 |
| CCCC1C(=O)N2C(N(C)C)=Nc3ccc(C)cc3N2C1=O (stereo not given) [Azapropazone] | 0.968 |
| CN(C)CCC(c1ccc(Br)cc1)c1ccccn1 (stereo not given) [Brompheniramine maleate] | 1.04 |
